This is a sample that favours compounds with a hit; in the whole collection about 4.6% have one here.
DAX1 inh-1 = DAX1 (NR0B1) inhibitors, primary screen, cell-based, HEK293, Gal4-DAX1, luciferase luminescence; HEK293 Gal4-DAX1 luciferase reporter; 0.99% of 340,000 active; AID 504766, 2011; inhibition, % at 6.75 µM;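 active means inhibition above the mean over all tested compounds plus 3 SD, cut at about 4.2% in these data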;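 further: 0% = DAX1-transfected cells with DMSO and 100% = empty-vector control cells with DMSO; inhibition shows as a rise in luminescence from relieved DAX1 repression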
ssDAF-12 act = S. stercoralis DAF-12 nuclear receptor activators, primary screen, cell-based, luminescence, HEK293, GRIP1 co-expression, lit1-tk-luc | activation, % at 6.8 µM | HEK293 ssDAF-12/GRIP1 lit1-tk-luc reporter; % of 3 µM dafachronic acid response | Nuclear hormone receptor DAF-12 (Strongyloides stercoralis) | AID 652126, 2013 | 1% of 370,000 active;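 active means activation above the mean over all tested compounds plus 3 SD, cut at about 0.9% in these data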;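 further: 0% = DMSO-only wells and 100% = 3 µM delta7-dafachronic acid wells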
hcDAF-12 act = H. contortus DAF-12 nuclear receptor activators, primary screen, cell-based, luminescence, HEK293, lit1-tk-luc reporter | HEK293 hcDAF-12 lit1-tk-luc reporter; 0% DMSO, 100% Δ7-dafachronic acid | activation, % at 6.8 µM | 1.4% of 370,000 active | AID 652067, 2013;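 active means activation above the mean of all tested compounds plus 3 SD, cut at about 5.5% in these data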;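 further: 100% = response to 3 µM Δ7-dafachronic acid high control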
hgDAF-12 ag = H. glycines DAF-12 receptor agonists, primary screen, cell-based, luminescence, HEK293, GAL4 fusion, UAS-luciferase; HEK293 GAL4-hgDAF12 UAS-luciferase reporter, agonist luminescence; normalized to butyrate control; 1.8% of 370,000 active; activation, % at 6.8 µM; AID 687014, 2013;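 active means activation above a cutoff set at the mean of all screened compounds plus 3 SD, cut at about 10% in these data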;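 further: 0% = DMSO wells and 100% = sodium butyrate wells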
Wee1 degr inh = Wee1 degradation inhibitors, primary screen, cell-based, HeLa, Wee1K328M-luciferase, luminescence; Wee1-like protein kinase (Homo sapiens), P30291; HeLa Luc-Wee1K328M stability; 100% = proteasome inhibitor MG132 effect; reporter increase, % at 5 µM; 1.2% of 220,000 active; AID 1321, 2008;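 active means activation above the mean of all tested compounds plus 3 SD, set per screening run, cut at about 8.8% in these data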;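 further: cells exposed to compound for 20 h before luminescence read; 0% = DMSO alone and 100% = MG132 at 30 µM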
Target sequence (P30291 whole entry K328M): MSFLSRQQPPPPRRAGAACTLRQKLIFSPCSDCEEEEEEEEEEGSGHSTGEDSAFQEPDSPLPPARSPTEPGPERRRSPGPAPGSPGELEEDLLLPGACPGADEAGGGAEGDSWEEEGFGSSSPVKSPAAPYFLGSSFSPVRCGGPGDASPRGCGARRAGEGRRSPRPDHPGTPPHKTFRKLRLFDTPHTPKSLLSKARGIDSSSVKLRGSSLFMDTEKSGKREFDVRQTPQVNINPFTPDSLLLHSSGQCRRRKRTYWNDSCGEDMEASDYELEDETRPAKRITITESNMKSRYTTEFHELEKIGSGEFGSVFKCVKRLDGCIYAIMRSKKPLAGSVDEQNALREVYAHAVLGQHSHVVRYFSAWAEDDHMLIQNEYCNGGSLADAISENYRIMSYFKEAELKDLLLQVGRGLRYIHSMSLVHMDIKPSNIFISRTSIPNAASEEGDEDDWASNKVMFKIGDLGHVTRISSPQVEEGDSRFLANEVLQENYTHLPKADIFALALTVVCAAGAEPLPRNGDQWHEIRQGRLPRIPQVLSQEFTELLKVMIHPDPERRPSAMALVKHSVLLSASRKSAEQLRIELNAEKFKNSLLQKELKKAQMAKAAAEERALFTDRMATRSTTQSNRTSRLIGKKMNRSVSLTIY
DAX1 inh-2 = DAX1 (NR0B1) inhibitors on StAR promoter, primary screen, cell-based, luminescence, SF-1 (NR5A1), full-length DAX-1. HEK293T StAR-luciferase reporter, SF-1/DAX-1 repression relief. inhibition, % at 6.8 µM. 1.1% of 370,000 active. AID 652010, 2013;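 active means inhibition above the mean over all tested compounds plus 3 SD, cut at about 3.6% in these data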;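 further: 0% = DAX-1 cells with DMSO and 100% = cells lacking DAX-1 with DMSO; higher inhibition means more luminescence from relief of DAX-1 repression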
hgDAF12 conf = H. glycines DAF-12 receptor agonists, confirmation, cell-based, luminescence, HEK293, GAL4-LBD fusion. AID 743050, 2013. 80% of 3,300 active. activation, % at 6.8 µM. shares compounds with hgDAF-12 ag. HEK293 GAL4-hgDAF12 luciferase reporter, agonist mode; percent of butyrate response;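 active means mean activation over triplicate wells above the hit cutoff derived from the earlier primary screen, cut at about 11% in these data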;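 further: 0% = DMSO low control and 100% = 2 mM sodium butyrate high control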
LXR ag 2 = LXR agonists, Gal4 luciferase reporter, confirmation, counter-screen for hgDAF-12 agonist project, cell-based, luminescence, HEK293, H. glycines campaign. shares compounds with hgDAF-12 ag. 24 h. activation, % at 6.8 µM. 3,300 tested, under 10 active;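 active means mean activation of the triplicate above a set limit carried over from the primary screen, none filed active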
* marks the source's active call; other numbers are inactive results; x = no result shown.

SMILES	DAX1 inh-1	ssDAF-12 act	hcDAF-12 act	hgDAF-12 ag	Wee1 degr inh	DAX1 inh-2	hgDAF12 conf	LXR ag 2
CC(C)N1C(=O)C(=O)N(CC(=O)N2c3ccccc3NC(=O)CC2C)C1=O (centres undefined)	1.5	-1.3	-1.0	1.1	x	-0.2	x	x
COc1cccc(-c2cnc(C(O)c3ccc(CN4CCCC4)cc3)[nH]2)c1 (centres undefined)	x	-1.1	-0.5	4.8	x	0.5	x	x
COc1ccc(NC(=O)NC(C)c2ccccc2)cc1 (centres undefined)	1.1	-0.8	-1.0	0.0	x	-0.6	x	x
O=C(NCc1ccccc1)C1C(c2ccccc2)=Nc2ccccc2N1C(=O)c1ccncc1 (centres undefined)	x	-0.8	0.5	1.7	x	-0.8	x	x
CC(C)[C@@H]1NC(=O)[C@@H]2CSCCS(=O)(=O)N2C1=O	x	-1.0	-0.1	1.7	x	1.4	x	x
Cc1ccc(S(=O)(=O)N2CCN(C(=O)[C@H](Cc3ccccc3)NC(=O)c3ccco3)CC2)cc1C	-1.1	-0.4	1.0	0.9	x	-0.3	x	x
Cc1ccccc1C(=O)NCC(=O)c1ccccc1	x	-0.5	4.6	13.3*	x	2.0	11.0*	0.4
O=C(C1CCC1)N1CCc2cc(S(=O)(=O)N3CCCC3)ccc21	x	-1.7	-0.4	-3.7	x	-0.8	x	x
CCC(=O)N1CCc2cc(Br)c(S(=O)(=O)N3CCC(C(=O)NC(C)(C)C)CC3)cc21	x	-0.5	-1.4	-1.3	x	-0.6	x	x
CC(=O)c1ccc(C(=O)N2CCc3c([nH]c4ccccc34)C2c2cccc(C)n2)s1 (centres undefined)	1.3	0.4	2.8	-3.3	4.5	-0.1	x	x
O=C(Nc1ccc(Oc2ccccc2)nc1)C1CCCCN1Cc1cccc(O)c1 (centres undefined)	-0.1	-0.3	-0.5	-0.4	x	2.6	x	x
O=C(COc1cccc2cccnc12)Nc1nccs1	1.6	0.6	4.0	13.6*	1.1	1.4	10.5*	0.6
COc1cccc(S(=O)(=O)N(C)C[C@H]2Oc3cc(Br)ccc3S(=O)(=O)N([C@@H](C)CO)C[C@H]2C)c1	-0.5	-1.1	1.4	-1.1	x	-1.7	x	x
Cc1cc(Cl)ccc1NC(=O)Cn1cncn1	0.8	-1.1	-0.8	-2.7	-3.4	-0.2	x	x
O=C(N/N=C/c1cccnc1)c1cccc(Cl)c1	4.2	-1.1	1.1	7.1	x	-0.5	x	x
N#Cc1c(N)nc(N)nc1Nc1ccc(Br)cc1	2.5	0.0	4.1	17.2*	-0.1	2.1	18.1*	0.8
CCSc1ccc([C@@H]2[C@@H]3C(=O)N(CC)C(=O)[C@@H]3[C@]3(C(=O)OC)CCCN23)cc1	0.6	-1.5	0.7	-1.4	x	-0.1	x	x
Cc1ccc2nc(-c3ccc(SCC(=O)Nc4ccc5c(c4)OCCO5)nc3)[nH]c2c1	1.7	0.1	5.0	19.8*	4.0	3.2	20.6*	0.9
CCOc1ccc(OCc2cccc(C(=O)N/N=C/c3cccnc3)c2)cc1	-6.5	0.1	4.3	15.0*	-1.9	3.7*	19.1*	0.7
COc1ccc2oc(C(=O)Nc3nc4ccccc4[nH]3)c(C)c2c1	2.0	0.5	5.0	24.6*	4.3	4.2*	17.8*	1.0
CC(C)(C)C(=O)NC(=S)Nc1cccc(C(=O)O)c1	1.0	-0.5	3.7	14.2*	0.6	4.3*	13.2*	0.3
COc1ccc(-c2cc(=O)c3c(O)cc(O)cc3o2)cc1	1.1	-0.6	0.3	13.3*	x	4.1*	14.7*	0.8
O=C(N=C1SCC(=O)N1c1ccccc1Cl)c1ccccc1	0.7	0.8	3.2	16.6*	0.9	2.2	9.3	0.8
O=C(CCl)Nc1ccccc1C(=O)Nc1ccc2c(c1)OCO2	-1.3	0.1	4.7	19.1*	1.3	0.5	7.5	0.7
Cc1cccc(NC(=S)NNC(=O)c2ccc3c(c2)OCO3)c1	2.6	0.0	3.1	18.4*	4.2	3.9*	13.2*	0.5
SMILES	DAX1 inh-1	ssDAF-12 act	hcDAF-12 act	hgDAF-12 ag	Wee1 degr inh	DAX1 inh-2	hgDAF12 conf	LXR ag 2
CCOC(=O)C1CCCN(C(=O)c2ccc3nc(-c4cccc(OC)c4)oc3c2)C1 (centres undefined)	-1.8	-0.2	3.3	14.4*	x	-3.5	11.6*	0.5
CCN(CC)c1ccc(/C=N/NC(=O)c2ccc(Br)o2)cc1	1.6	0.2	1.9	17.4*	8.3	1.8	18.6*	0.7
Cc1ccc(-c2nc3ccccc3s2)cc1NC(=S)NC(=O)c1ccccc1	2.5	1.6*	5.7*	14.7*	-3.3	2.0	16.1*	0.5
COc1cccc(NC(=O)c2cnn(-c3ccccc3)c2C)c1	0.6	1.2*	6.3*	17.6*	x	2.8	13.9*	0.8
Cc1ccc(S(=O)(=O)N2CCC[C@H]2C(=O)OCC(=O)Nc2ccc3c(c2)OCO3)cc1	0.5	-0.6	-0.7	-1.8	x	0.9	x	x
CCOc1cc(/C=N/NC(=O)N/N=C/c2ccc(O)c(OCC)c2)ccc1O	x	1.1*	5.5	14.0*	x	-0.5	16.4*	0.8
S=C(NCCN1CCOCC1)Nc1ccc(Nc2ccccc2)cc1	-0.9	-0.9	0.0	2.4	-1.5	-0.9	x	x
Cc1ccc(N=C2C(=O)Nc3ccccc32)cc1C	-1.1	-0.1	-0.8	-1.7	x	0.0	x	x
COc1cccc(NC(=O)COC(=O)Cc2ccc(Cl)cc2)c1	0.7	0.0	-0.2	0.2	2.1	0.7	x	x
O=C(Oc1ccc2ccc(O)cc2c1)c1ccccc1Cl	1.9	-0.3	3.6	13.9*	x	0.8	7.4	0.4
COc1ccc(C(=O)NC(=S)N2CCC(C)CC2)cc1Br	1.2	-0.6	0.2	31.7*	x	0.7	-1.1	0.0
C/C(=N\NC(=O)c1cc(C)[nH]n1)c1cccs1	2.1	0.3	4.0	16.5*	2.7	4.5*	13.8*	0.6
COc1ccc(N2CCN(C(CNC(=O)C(=O)NC3CCCC3)c3ccco3)CC2)cc1 (centres undefined)	1.5	-0.8	0.5	1.6	x	-0.4	x	x
O=C(Nc1ccc(CN2CCOCC2)cc1)c1ccc(Cl)cc1	-0.5	-1.6	-1.6	2.1	x	-0.9	x	x
Cc1nc(N2CCOCC2)nc(N2CCC(C)CC2)c1[N+](=O)[O-]	2.3	-1.7	-3.3	0.7	-1.6	-0.1	x	x

Source: PubChem BioAssay (The Scripps Research Institute Molecular Screening Center)
